The values that follow come from PubChem BioAssay AID1469 (National Center for Advancing Translational Sciences (NCATS), 2008).

About 180 (0.064%) of roughly 280,000 compounds were called active. The call rests on the fitted dose curve; in most records, active means well fitted inhibition curve with a large enough effect; inconclusive means small, poorly fitted or top-dose-only effect, or effect the other way; inactive means flat fitted curve, though single readings scatter. Shown is part of a subset that was picked to be rich in actives.
Potency means the concentration at half of the fitted maximal effect.

Sequence of Thyroid hormone receptor beta (Homo sapiens) (P10828 whole entry, looked up): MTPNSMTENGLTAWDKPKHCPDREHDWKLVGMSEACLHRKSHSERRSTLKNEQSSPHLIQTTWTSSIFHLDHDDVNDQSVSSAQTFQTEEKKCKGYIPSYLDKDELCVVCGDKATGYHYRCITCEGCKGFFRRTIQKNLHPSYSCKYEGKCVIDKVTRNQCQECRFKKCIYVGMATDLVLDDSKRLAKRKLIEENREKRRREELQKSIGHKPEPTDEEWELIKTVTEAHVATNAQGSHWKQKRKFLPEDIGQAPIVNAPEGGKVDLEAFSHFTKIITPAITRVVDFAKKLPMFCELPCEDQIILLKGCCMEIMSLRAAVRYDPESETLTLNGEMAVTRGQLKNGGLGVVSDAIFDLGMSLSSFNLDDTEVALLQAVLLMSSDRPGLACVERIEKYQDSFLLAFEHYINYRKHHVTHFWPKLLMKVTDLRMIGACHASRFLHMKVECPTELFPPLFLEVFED

The target in this assay is Thyroid hormone receptor beta (Homo sapiens) (UniProt P10828). In words: qHTS for Inhibitors of the Interaction of Thyroid Hormone Receptor and Steroid Receptor Coregulator 2. Further: nearly all actives have a fitted effect of over 50% in size.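 On activity change, negative = inhibition: plate controls were bound peptide for no effect and peptide without receptor for full effect.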 Particulars: TRbeta-SRC2 peptide binding, fluorescence polarization, receptor liganded with 1 µM T3; series mostly up to 106 µM; activity change, negative = inhibition: at the top concentration. From the text:
NIH Molecular Libraries Probe Production Network [MLPCN]
NIH Chemical Genomics Center [NCGC]
Assay Provider: R. Kip Guy, St. Jude Children's Research Hospital
Thyroid receptor (TR) regulates many homeostatic processes including basal metabolism, cardiovascular function, body weight, and lipid trafficking. TR modulators are potential therapeutics for obesity and hyperlipidemias but current thyroid analogs have undesirable side effects, particularly cardiac stimulation. To identify inhibitors that specifically prevent the interaction of TR with the steroid receptor coregulator 2 (SRC2), a fluorescence polarization assay was screened. This assay detects interaction of the ligand-binding domain of human TRb with a Texas Red labeled SRC2 peptide, corresponding to a 20 amino acid region of the nuclear receptor interaction domain (Arnold et al., 2006). Small molecule inhibitors that block the interaction of TR and SRC2 are detected by a decrease in fluorescence polarization.
Arnold, L. A.; Estebanez-Perpina, E.; Togashi, M.; Shelat, A.; Ocasio, C. A.; McReynolds, A. C.; Nguyen, P.; Baxter, J. D.; Fletterick, R. J.; Webb, P.; Guy, R. K. A high-throughput screening method to identify small molecule inhibitors of thyroid hormone receptor coactivator binding. Sci STKE 2006, p 13.
NCGC Assay Protocol Summary:
For screening, 5 uL/well 0.6 uM TRb and 20 nM SRC2 Texas Red in protein buffer (20mM Tris hydrochloride, 100mM NaCl, 10% glycerol, 1mM EDTA, 0.01% NP-40, 1mM DTT, 1uM T3 and 5% DMSO) was dispensed into black solid 1536-well plates (Grenier) using a solenoid-based dispenser. Following transfer of 23 nL compound or DMSO vehicle by a pin tool, the plates were centrifuged 15 s at 1000 RPM and incubated 5 hr at ambient temperature. The plates were read by an Envision (Perkin Elmer) to detect fluorescence polarization of SRC2 Texas Red (555 nm excitation and 632 nm emission). Data were normalized to unbound (all components except TRb) and bound SRC2 Texas Red controls. In this assay, we provide % activity data for each concentration as well as potencies for the active compounds.
Keywords: NIH Roadmap, MLPCN, MLI, MLSMR, qHTS, NCGC, qHTS, thyroid hormone receptor, steroid receptor coactivator, fluorescence polarization
For `COc1cccc(-n2cc(C(=O)NCc3cccc(Cl)c3)c3ccccc3c2=O)c1`, the “activity change, negative = inhibition” value was 5.09% (inactive).

In the case of `Clc1ccc(CSc2nncn3c2cc2occc23)cc1`, the “activity change, negative = inhibition” value is 3.3% (inactive).

Take `COc1ccc(-c2cc(NCc3ccc(F)cc3)n3cnnc3n2)cc1`: the “activity change, negative = inhibition” value is 2.27% (inactive).

Take `O=C(Nc1c(C(=O)N2CCN(c3ccc(F)cc3)CC2)oc2ccccc12)c1ccco1`: the “activity change, negative = inhibition” value was 5.17% (inactive).

As to `O=C(/C=C/c1ccccc1[N+](=O)[O-])NCC1CCCO1` (stereo not drawn), the “activity change, negative = inhibition” value is 1.44% (inactive).

Regarding `CCOC(=O)c1cnc2c(C)cc(C)cc2c1Nc1ccc(N2CCOCC2)cc1`, the “activity change, negative = inhibition” value was 4.22% (inactive).

Regarding `Cn1c(=O)c2c(-c3ccccc3Br)n(Cc3ccccc3)cc2n(C)c1=O`, the “activity change, negative = inhibition” value is -1.69% (inactive).

Take `CCc1ccc(C(=O)CC2(O)C(=O)N(CCc3ccccc3)c3ccc(Br)cc32)cc1` (stereo not drawn): the “activity change, negative = inhibition” value was 5.72% (inactive).

In the case of `Cc1cc(C)cc(NC(=O)c2cnc3sc(N4CCCC4)nn3c2=O)c1`, the “activity change, negative = inhibition” value was 4.33% (inactive).

Regarding `CC1=C(c2ccc(C)cc2)S(=O)(=O)NC1=NCCCN1CCN(c2cc(C)ccc2C)CC1`, the “activity change, negative = inhibition” value was -0.687% (inactive).

In the case of `COc1ccc(-c2cc(C(=O)NCc3cc(OC)c(OC)c(OC)c3)[nH]n2)cc1`, the “activity change, negative = inhibition” value was 1.65% (inactive).

Regarding `CCNS(=O)(=O)c1cc(-c2nnc(Nc3cccc(C(F)(F)F)c3)c3ccccc23)ccc1C`, the “activity change, negative = inhibition” value was 8.87% (inactive).

Regarding `COc1ccc(Cl)cc1NC(=O)c1sc2nc3c(cc2c1N)CN(C)CC3`, the “activity change, negative = inhibition” value was 0.478% (inactive).

For the compound `CCCC/C=C/CCCCO`, the “activity change, negative = inhibition” value is 2.76% [at 201 µM] (inactive).

As to `COc1ccc(N2CCN(S(=O)(=O)CCNC(=O)C(c3ccccc3)c3ccccc3)CC2)cc1`, the “activity change, negative = inhibition” value is 1.78% (inactive).

In the case of `COc1ccc(NS(=O)(=O)c2cc3c4c(c2)CC(=O)N4CCC3)cc1Cl`, the “activity change, negative = inhibition” value was 5.52% (inactive).

For `CSc1ccc(CCNC(=O)c2cc(C)nc3c2c(C)nn3-c2cccc(F)c2)cc1`, the “activity change, negative = inhibition” value was 6.29% (inactive).

On to `Cc1cccc(NC(c2cccc(F)c2)c2ccc3ccc(C)nc3c2O)n1` (stereo not drawn), for which the “activity change, negative = inhibition” value is 0.0507% (inactive).

With `Cc1cc(C)c(NC(=O)CN2C(=O)c3cccnc3Oc3ccc(Cl)cc32)c(C)c1`, the “activity change, negative = inhibition” value was 0.211% (inactive).

`COCCOC(=O)c1sc(=S)n(CCOC)c1N`: the Potency was 39.8 µM (active).

For the compound `COc1ccc(N2CCN(c3cc(C)nc4nncn34)CC2)cc1`, the “activity change, negative = inhibition” value was 2.01% (inactive).

As for `CC(C)c1ccc(NC(=O)c2ccc(Cn3nc(N4CCN(c5ccccc5)CC4)ccc3=O)o2)cc1`, the “activity change, negative = inhibition” value was 0.615% (inactive).

As to `Cc1nc2nc(SCC(=O)N(Cc3ccccc3)C(C)C)nn2c(C)c1Cc1ccccc1Cl`, the “activity change, negative = inhibition” value was 6.02% (inactive).

`CCN(CCCNC(=O)c1ccc(Sc2ccc(C)cc2)c(NC(C)=O)c1)c1cccc(C)c1`: the “activity change, negative = inhibition” value is -0.569% (inactive).

For the compound `CCOC(=O)C1CCCN(C(=O)Cn2ncc3c(C)n(Cc4ccc(F)cc4)c(C)c3c2=O)C1` (stereo not drawn), the “activity change, negative = inhibition” value is -3.95% (inactive).

Take `CCOc1cccc2c1N[C@@H](c1ccc(C(=O)O)cc1)[C@H]1CC=C[C@@H]21`: the “activity change, negative = inhibition” value was 14.7% (inactive).

With `CCN(CC)CCNc1ncnc2c1cnn2-c1cc(Cl)ccc1C`, the “activity change, negative = inhibition” value is 8.58% (inactive).

For the compound `Cc1cc(C)cc(Nc2ncnc3onc(-c4ccc(F)cc4)c23)c1`, the “activity change, negative = inhibition” value is 3.63% (inactive).

For the compound `CC1CCCCC1NC(=O)/C(C#N)=C/C=C/c1ccccc1[N+](=O)[O-]` (stereo not drawn), the Potency was 39.8 µM (active).

Consider `Cc1ccc(-c2nc(SCc3ccc(Br)cc3)n3[nH]c(=O)cc3n2)cc1`, for which the “activity change, negative = inhibition” value was -0.18% (inactive).

With `Cc1ccc(CNC(=O)c2c(O)nc3c(C)cccn3c2=O)cc1`, the “activity change, negative = inhibition” value was -2.5% (inactive).

Consider `COc1ccc2c(c1)c(N1CCCC1=O)c(C(=O)Nc1ccc(OC)c(Cl)c1)n2C`, for which the “activity change, negative = inhibition” value was 3.35% (inactive).

Take `CC(C)c1ccc(S(=O)(=O)Nc2ccc(O)c(Sc3nc4ccccc4s3)c2)cc1`: the “activity change, negative = inhibition” value is 5.12% (inactive).

For `CC(=O)OC1=C(C(C)=O)N(Cc2ccccc2)S(=O)(=O)c2ccccc21`, the “activity change, negative = inhibition” value is -0.701% (inactive).

As for `Cc1ccc2onc(CC(=O)N3CCN(c4ccc(Cl)cc4)CC3)c2c1`, the “activity change, negative = inhibition” value was -4.05% (inactive).

As for `CCOc1ccc(N(Cc2ccccc2)C(=O)c2nc(S(C)(=O)=O)ncc2Cl)cc1`, the “activity change, negative = inhibition” value is -7.22% (inactive).

As for `COc1ccc(-c2cccc(NS(=O)(=O)c3cc(C)c(OC)c(C)c3C)c2)nn1`, the “activity change, negative = inhibition” value was -3.96% (inactive).

In the case of `Cc1ccc(Nc2c(-c3ccc(N(C)C)cc3)nc3nc[nH]n23)cc1`, the “activity change, negative = inhibition” value is 2.09% (inactive).

As for `O=c1cc(CSc2ncn[nH]2)[nH]c2ccc(F)cc12`, the “activity change, negative = inhibition” value is -0.923% (inactive).

Regarding `Cc1ccc(NC(=O)CN2C(=O)C(c3ccc(F)cc3)=NC23CCCCCC3)c(C)c1`, the “activity change, negative = inhibition” value is -0.31% (inactive).

`Cc1ccc(NC(=O)c2nc(S(=O)(=O)Cc3cccc(C)c3)ncc2Cl)cc1`: the “activity change, negative = inhibition” value is -0.903% (inactive).

Turning to `O=C(NC1CC(=O)N(c2ccc(F)cc2)C1)c1ccc(S(=O)(=O)N2CCCC2)cc1` (stereo not drawn), the “activity change, negative = inhibition” value is -0.489% (inactive).

Take `CCOc1ccc(S(=O)(=O)Nc2ccc3oc4c(c3c2)CC(C)CC4)cc1` (stereo not drawn): the “activity change, negative = inhibition” value was 6.9% (inactive).

In the case of `O=C(NCc1ccc(F)cc1)c1ccc2nc(N3CCCCC3)sc2c1`, the “activity change, negative = inhibition” value was 3.71% (inactive).

With `Cc1ccc(OCCSc2nc(-c3cccs3)nc3cc(=O)[nH]n23)cc1Cl`, the “activity change, negative = inhibition” value is -6% (inactive).

As to `CC(C)c1ccc(C2CC(=O)N3CN(C4CCCCC4)CSC3=C2C#N)cc1` (stereo not drawn), the “activity change, negative = inhibition” value was -3.24% (inactive).

As to `Cc1ccc(NC2=C(c3ccc(C(F)(F)F)cc3)C(=O)c3ccccc32)cc1F`, the “activity change, negative = inhibition” value is 10.8% (inactive).

Consider `CN(CC(=O)Nc1ccccc1F)S(=O)(=O)c1ccc2c(c1)c(=O)n(C)c(=O)n2C`, for which the “activity change, negative = inhibition” value was 2.82% (inactive).
